# Results reported in PubChem BioAssay.
# “And” between values parts separate entries of the source, which are not always exact repeats. Identical values can stand only once. Results filed as inconclusive are left out. The source made the active and inactive calls. Rule as the data show it, unless noted: active = inhibition above about 80%; inactive = the rest.
# Legend:
# [1] = growth inhibition, single agents and combos, CRL2098, cell-based, BGB or cisplatin IC20 combos, synergistic combos for chromothripsis tumors (AID 1671454); conditions: CRL2098 osteosarcoma cells, drug combinations, stronger effect = higher value;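 also: cells exposed for 96 h before readout; 0% = vehicle DMSO and 100% = killing by high DMSO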
# [2] = growth inhibition, single agents and combos, HD-MB03, cell-based, BGB or cisplatin IC20 combos, synergistic combos for chromothripsis tumors (AID 1671455; in the data active = inhibition above about 83%;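 also: 0% = vehicle DMSO and 100% = high DMSO as cytotoxic control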); conditions: HD-MB03 medulloblastoma cells, stronger effect = higher value
# [3] = growth inhibition, single agents and combos, UWB1.289, cell-based, BGB or cisplatin combos, synergistic combos for chromothripsis tumors (AID 1671456); conditions: UWB1.289 ovarian carcinoma cells, stronger effect = higher value;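 also: cells exposed to compound for four days; 0% = vehicle DMSO and 100% = killing by high DMSO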
# [4] = growth inhibition, single agents and combos, LFS_MB_2R, cell-based, cisplatin combos, synergistic combos for chromothripsis tumors (AID 1671457); conditions: LFS_MB_2R medulloblastoma cells, stronger effect = higher value;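 also: cells exposed to compound for four days before readout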
# [5] = growth inhibition, MDA-MB-436, cell-based, BGB or cisplatin combos, synergistic combos for chromothripsis tumors (AID 1671458; call rule not given here;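 also: cells exposed for 96 hours; 0% = vehicle DMSO and 100% = killing by high DMSO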); conditions: MDA-MB-436 breast carcinoma growth inhibition, drug combinations, stronger effect = higher value
# [6] = UWB1.289_BRCA1 ovarian cancer growth, cell-based, BGB or cisplatin combinations (AID 1671459); conditions: UWB1.289 BRCA1 ovarian carcinoma, drug combinations, stronger effect = higher value
# [7] = drug combination toxicity in non-malignant astrocytes – cell-based, BGB or cisplatin IC20 combos, cytotoxicity control for chromothriptic childhood tumor combination screen (AID 1671460); conditions: Human astrocytes, viability inhibition, drug combinations, at 0.5 µM, stronger effect = higher value;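 also: cells exposed to compounds for 96 hours before viability readout; 0% = vehicle and 100% = killing control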
# [8] = BT084 cell growth, single and combined drugs, ICGC_MB145, cisplatin and BGB IC40 combos (AID 1671461); conditions: BT084 medulloblastoma cells, drug combinations, stronger effect = higher value;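 also: cells exposed to drugs for 96 hours; 0% = vehicle DMSO and 100% = high DMSO full killing control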
# [9] = RCMB18 cell growth, single agent and combined, cisplatin and BGB IC40 combos (AID 1671462); conditions: RCMB18 medulloblastoma cells, stronger effect = higher value;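 also: cells exposed to compound for four days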
# [10] = CRL1545 cell growth, single agent and combined, cisplatin and BGB IC20 combos (AID 1671464); conditions: CRL1545 osteosarcoma cells, stronger effect = higher value;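 also: cells exposed to compound for 96 hours before readout; 0% = vehicle DMSO and 100% = high DMSO killing control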
# [11] = viability loss in pontine glioma line – cell-based, SU-DIPG-XVII, MIPE5.0, CellTiter-Glo, qHTS, dose response (AID 1347060; cut-off not given, nearly all actives have AC50 up to about 26 µM); conditions: CellTiter-Glo ATP luminescence
# [12] = viability loss in pontine glioma line – cell-based, SU-DIPG-XXV, MIPE5.0, CellTiter-Glo, qHTS, dose response (AID 1347065; cut-off not given, nearly all actives have AC50 up to about 26 µM;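 also: cells exposed to compound for 48 hours before ATP readout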); conditions: CellTiter-Glo ATP luminescence
# [13] = JHH-DIPG-1 glioma cell viability, MIPE5.0 library, CellTiter-Glo luminescence, qHTS (AID 1347067; cut-off not given, nearly all actives have AC50 up to about 26 µM;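 also: cells exposed to compound for 48 hours before readout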); conditions: JHH-DIPG-1 glioma viability, CellTiter-Glo ATP luminescence
# [14] = growth inhibition of DIPG cells – cell-based, MIPE5.0 library, qHTS (AID 1347068; cut-off not given, nearly all actives have IC50 up to about 30 µM); conditions: SU-DIPG-XXV viability
# [15] = measured here: combination with cisplatin, at 0.5 µM
smiles,measurement,setting,value
CO[C@H]1C=CO[C@@]2(C)Oc3c(C)c(O)c4c(O)c(c5c(nc6cc(C)ccn65)c4c3C2=O)NC(=O)C(C)=CC=C[C@H](C)[C@H](O)[C@@H](C)[C@@H](O)[C@@H](C)[C@H](OC(C)=O)[C@@H]1C,inhibition,[1]; at 0.5 µM,-18.8% (inactive) and -34.3% (inactive)
same,inhibition,"[1]; measured here: combination with BGB at IC20, at 0.5 µM",-28.7% and -29%
same,inhibition,"[1]; measured here: combination with cisplatin at IC20, at 0.5 µM",-10.1% and -43.6%
same,inhibition,[2]; at 0.5 µM,-6.38% (inactive) and 5.86% (inactive)
same,inhibition,"[2]; measured here: combo with BGB at IC20, at 0.5 µM",-2.33% and 1.22%
same,inhibition,"[2]; measured here: combo with cisplatin at IC20, at 0.5 µM",-9.26% and 19.1%
same,inhibition,[3]; at 0.5 µM,4.48% (inactive) and 6.54% (inactive)
same,inhibition,"[3]; measured here: inhibition with BGB combination, at 0.05 µM",-18.6% and -11.7%
same,inhibition,"[3]; measured here: inhibition with cisplatin combination, at 0.05 µM",-10.6% and 10.3%
same,inhibition,[4]; at 0.5 µM,-17.5% (inactive) and -15.1% (inactive)
same,inhibition,[4]; [15],-7.91% and -17.1%
same,inhibition,"[4]; measured here: combination with cisplatin, at 5 µM",-18% and -13.3%
same,inhibition,[5]; at 0.5 µM,-11.8% (inactive) and -3.37% (inactive)
same,inhibition,"[5]; measured here: BGB combination, at 0.5 µM",-0.535% and -8.79%
same,inhibition,"[5]; measured here: BGB combination, at 5 µM",-3.41% and -15.2%
same,inhibition,"[5]; measured here: cisplatin combination, at 0.5 µM",-30.7% and -0.606%
same,inhibition,"[5]; measured here: cisplatin combination, at 5 µM",-23.7% and -8.55%
same,inhibition,"[6]; BGB combination, concentration series, at 5 µM",3.57% and 12%
same,inhibition,[6]; at 0.5 µM,6.89% (inactive) and 6.14% (inactive)
same,inhibition,"[6]; cisplatin combination, concentration series, at 5 µM",5.53% and -6.86%
same,inhibition,[7],-8.79% (inactive) and -10.8% (inactive)
same,inhibition,[7]; measured here: combo with BGB IC20,-1.97% and -5.46%
same,inhibition,[7]; measured here: combo with cisplatin IC20,-27% and -10.4%
same,inhibition,[8]; at 0.5 µM,-17.7% (inactive) and -11.5% (inactive)
same,inhibition,"[8]; cisplatin combination, at 0.5 µM",-34% and -17.3%
same,inhibition,"[8]; cisplatin combination, at 5 µM",-37% and 5.08%
same,inhibition,"[8]; measured here: BGB IC40 combination 0.05 uM, at 0.05 µM",-7.06% and 28.8%
same,inhibition,"[8]; single agent, at 5 µM",-13.3% and -9.78%
same,inhibition,[9]; at 0.5 µM,-1.81% (inactive) and -2.64% (inactive)
same,inhibition,"[9]; cisplatin combo, at 5 µM",-11.2% and 11.2%
same,inhibition,"[9]; measured here: BGB IC40 combination, at 0.05 µM",12.8% and 1.86%
same,inhibition,[9]; [15],-36.9% and 15.4%
same,inhibition,"[9]; single agent, at 5 µM",-12% and -2.61%
same,inhibition,[10]; at 0.5 µM,8.59% (inactive) and -15.2% (inactive)
same,inhibition,"[10]; measured here: with BGB IC20 combination, at 0.5 µM",-1.52% and -4.42%
same,inhibition,"[10]; measured here: with cisplatin IC20 combination, at 0.5 µM",13.6% and -22.6%
same,inhibition,"[10]; single agent, at 0.05 µM",15.1% and 18%
same,inhibition,"[10]; single agent, at 5 µM",-31.6% and 28.6%
CO[C@H]1O[C@@H]2O[C@@]3(C)CC[C@H]4[C@H](C)CC[C@@H]([C@H]1C)[C@@]24OO3,outcome,[11],inactive
same,outcome,[12],inactive
same,outcome,[13],inactive
same,outcome,[14],inactive
CCC(=O)NS(=O)(=O)c1ccc(-c2c(-c3ccccc3)noc2C)cc1,outcome,[11],inactive
same,outcome,[12],inactive
same,outcome,[13],inactive
same,outcome,[14],inactive
CN1CCN2c3ncccc3Cc3ccccc3C2C1 (stereo not given),outcome,[11],inactive
same,outcome,[12],inactive
same,outcome,[13],inactive
same,outcome,[14],inactive
